# Test results reported in PubChem BioAssay (EPA / NIEHS).
# Activity calls are given as the source filed them. The calls were made as follows: active = hit-call score of the fitted dose curve at least 0.9, where 1 is the maximum; inactive = score below 0.9.
# How the values were obtained:
# Details in all cases: mRNA level, 48 h; actives raise or lower the signal
# [1] = read-out: Cytochrome P450 (CYP24A1), CYP24A1 (gene 1591); assay: LTEA_HepaRG_CYP24A1: Life Technologies and Expression Analysis (LTEA) Assay for Cytochrome P450 (CYP24A1) using HepaRG (AID 2283478)
# Summary of the method: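 Differentiated HepaRG cells, pre-cultured 48 h, were exposed in duplicate for 48 h in serum-free induction medium to 8 half-log concentrations (top 100 uM, 0.5% DMSO). CYP24A1 mRNA was quantified by TaqMan qRT-PCR, normalized to ACTB/GAPDH/POLR2A, fitted bidirectionally versus DMSO.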
# [2] = read-out: cysteine-aspartic acid protease (CASP8), CASP8 (gene 841); assay: LTEA_HepaRG_CASP8: Life Technologies and Expression Analysis (LTEA) Assay for cysteine-aspartic acid protease (CASP8) using HepaRG (AID 2283480)
# Summary of the method: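 Concentration-response in duplicate up to 100 uM (half-log steps, 0.5% DMSO) on differentiated HepaRG cultures for 48 h. Expression change of CASP8 mRNA is determined by TaqMan qRT-PCR with housekeeping-gene normalization.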
# [3] = read-out: Cytochrome P450 (CYP2B6), CYP2B6 (gene 1555); assay: LTEA_HepaRG_CYP2B6: Life Technologies and Expression Analysis (LTEA) Assay for Cytochrome P450 (CYP2B6) using HepaRG (AID 2283481)
# Summary of the method: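 Differentiated HepaRG cells, serum-free induction medium, exposed 48 h in duplicate to 8-point half-log concentrations from 100 uM in 0.5% DMSO. CYP2B6 mRNA by qRT-PCR, normalized to ACTB, GAPDH, POLR2A; bidirectional fit versus DMSO.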
# [4] = read-out: Cytochrome P450 2C19 (Homo sapiens) (UniProt P33261); assay: LTEA_HepaRG_CYP2C19: Life Technologies and Expression Analysis (LTEA) Assay for CYP2C19 using HepaRG (AID 2283482)
# Summary of the method: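 Differentiated human HepaRG cells were exposed for 48 h in serum-free induction medium to 8 concentrations (top 100 uM, half-log steps, 0.5% DMSO). CYP2C19 mRNA was measured by qRT-PCR, normalized to ACTB/GAPDH/POLR2A, and fitted bidirectionally against DMSO.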
# CYP2C8 (gene 1558) = assay: LTEA_HepaRG_CYP2C8: Life Technologies and Expression Analysis (LTEA) Assay for CYP2C8 using HepaRG (AID 2283483)
# Summary of the method: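 This is a transcriptional endpoint in HepaRG cultures: 48 h exposure, highest concentration 100 uM. CYP2C8 mRNA is quantified by TaqMan qRT-PCR.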
# CYP2C9 (gene 1559) = assay: LTEA_HepaRG_CYP2C9: Life Technologies and Expression Analysis (LTEA) Assay for CYP2C9 using HepaRG (AID 2283484)
# Summary of the method: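 Eight-point concentration-response (highest 100 uM, half-log dilutions) in HepaRG cells for 48 h; CYP2C9 expression by qRT-PCR normalized to ACTB, GAPDH, POLR2A. Bidirectional fit, DMSO baseline.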
# CYP2E1 (gene 1571) = assay: LTEA_HepaRG_CYP2E1: Life Technologies and Expression Analysis (LTEA) Assay for CYP2E1 using HepaRG (AID 2283485)
# Summary of the method: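 CYP2E1 transcript measured by Fluidigm qRT-PCR against three housekeeping genes in human HepaRG cells treated 48 h (top 100 uM, half-log steps, 0.5% DMSO vehicle). Gain or loss fitted relative to DMSO baseline.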
# CYP4A11 (gene 1579) = assay: LTEA_HepaRG_CYP4A11: Life Technologies and Expression Analysis (LTEA) Assay for CYP4A11 using HepaRG (AID 2283486)
# Summary of the method: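 Differentiated HepaRG cells, serum-free induction medium, exposed 48 h in duplicate to 8-point half-log series from 100 uM in 0.5% DMSO. CYP4A11 mRNA measured by qRT-PCR, normalized to ACTB, GAPDH, POLR2A; bidirectional fit versus DMSO.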
# [5] = read-out: Cytochrome P450 3A4 (Homo sapiens) (UniProt P08684); assay: LTEA_HepaRG_CYP3A4: Life Technologies and Expression Analysis (LTEA) Assay for CYP3A4 using HepaRG (AID 2283487)
# Summary of the method: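 In a human hepatic line (HepaRG), duplicate wells were treated 48 h with up to 100 uM chemical in half-log dilutions. Endpoint: CYP3A4 mRNA induction or loss relative to 0.5% DMSO vehicle, by qRT-PCR.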
# [6] = read-out: DNA damage-inducible transcript 3 (DDIT3), DDIT3 (gene 1649); assay: LTEA_HepaRG_DDIT3: Life Technologies and Expression Analysis (LTEA) Assay for DNA damage-inducible transcript 3 (DDIT3) using HepaRG (AID 2283488)
# Summary of the method: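 DDIT3 transcript was quantified by qRT-PCR with ACTB/GAPDH/POLR2A normalization after 48 h chemical treatment of differentiated HepaRG cells in 0.5% DMSO. Dosing was eight-point, half-log, top 100 uM, duplicate wells. Curves fitted bidirectionally versus DMSO.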
# [7] = read-out: Pro-epidermal growth factor (Homo sapiens) (UniProt P01133); assay: LTEA_HepaRG_EGF: Life Technologies and Expression Analysis (LTEA) Assay for Epidermal growth factor (EGF) using HepaRG (AID 2283489)
# Summary of the method: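 Differentiated human HepaRG cells, plated 48 h then switched to serum-free induction medium, were exposed for 48 h to test chemicals (8-point half-log series, top 100 uM, 0.5% DMSO). EGF mRNA was quantified by qRT-PCR, normalized to ACTB, GAPDH, POLR2A.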
# [8] = read-out: Ezrin (EZR), EZR (gene 7430); assay: LTEA_HepaRG_EZR: Life Technologies and Expression Analysis (LTEA) Assay for Ezrin (EZR) using HepaRG (AID 2283491)
# Summary of the method: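 Gain or loss of EZR mRNA is scored relative to 0.5% DMSO in human HepaRG cultures treated 48 h with test chemicals in duplicate, eight half-log concentrations from 100 uM.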
# [9] = read-out: Cytochrome P450 3A7 (Homo sapiens) (UniProt P24462); assay: LTEA_HepaRG_CYP3A7: Life Technologies and Expression Analysis (LTEA) Assay for CYP3A7 using HepaRG (AID 2283492)
# Summary of the method: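 HepaRG cells plated 48 h, then dosed in serum-free induction medium for 48 h at 8 concentrations (top 100 uM, half-log steps, 0.5% DMSO). CYP3A7 mRNA by qRT-PCR, normalised to ACTB/GAPDH/POLR2A; bidirectional fit versus DMSO.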
# CYP3A5 (gene 1577) = assay: LTEA_HepaRG_CYP3A5: Life Technologies and Expression Analysis (LTEA) Assay for CYP3A5 using HepaRG (AID 2283493)
# Summary of the method: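 mRNA levels were quantified by qRT-PCR on Fluidigm arrays and normalized to three housekeeping genes. Differentiated HepaRG cells received 48 h exposure (top 100 uM, half-log steps, 0.5% DMSO vehicle, duplicate); bidirectional fitting versus DMSO.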
# [10] = read-out: Fatty Acid-Binding Protein 1 (FABP1), FABP1 (gene 2168); assay: LTEA_HepaRG_FABP1: Life Technologies and Expression Analysis (LTEA) Assay for Fatty Acid-Binding Protein 1 (FABP1) using HepaRG (AID 2283494)
# Summary of the method: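 Values reflect bidirectional concentration-response fitting of FABP1 mRNA change against 0.5% DMSO controls. Human HepaRG cultures received eight half-log doses (top 100 uM) for 48 h; expression quantified by TaqMan qRT-PCR with housekeeping-gene normalization.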
# [11] = read-out: Cytochrome P450 4A22 (Homo sapiens) (UniProt Q5TCH4); assay: LTEA_HepaRG_CYP4A22: Life Technologies and Expression Analysis (LTEA) Assay for Cytochrome P450 4A22 (CYP4A22) using HepaRG (AID 2283495)
# Summary of the method: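 qRT-PCR of CYP4A22 mRNA (Fluidigm TaqMan, normalized to three housekeeping genes) after 48 h chemical exposure of HepaRG cells; 8-point half-log series, top 100 uM, 0.5% DMSO vehicle. Bidirectional curve fitting vs DMSO baseline.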
# [12] = read-out: Cytochrome P450 7A1 (Homo sapiens) (UniProt P22680); assay: LTEA_HepaRG_CYP7A1: Life Technologies and Expression Analysis (LTEA) Assay for Cytochrome P450 7A1 (CYP7A1) using HepaRG (AID 2283496)
# Summary of the method: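 HepaRG, 48 h exposure, 8-pt half-log series from 100 uM, 0.5% DMSO vehicle, duplicates. Readout: TaqMan qRT-PCR mRNA vs three housekeeping genes; bidirectional curve fit against DMSO baseline.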
# [13] = read-out: Glutathione S-Transferase (GSTA2), GSTA2 (gene 2939); assay: LTEA_HepaRG_GSTA2: Life Technologies and Expression Analysis (LTEA) Assay for Glutathione S-Transferase (GSTA2) using HepaRG (AID 2283497)
# Summary of the method: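 Oxidative-stress marker GSTA2 is quantified by TaqMan qRT-PCR in HepaRG cultures treated 48 h across an eight-point range to 100 uM. Expression is normalized to endogenous controls and compared with 0.5% DMSO vehicle.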
# [14] = read-out: Cytochrome P450 (CYP1A2), CYP1A2 (gene 1544); assay: LTEA_HepaRG_CYP1A2: Life Technologies and Expression Analysis (LTEA) Assay for Cytochrome P450 (CYP1A2) using HepaRG (AID 2283479)
# Summary of the method: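 Differentiated human HepaRG cells in serum-free induction medium were exposed in duplicate for 48 h to 8-point half-log concentrations up to 100 uM in 0.5% DMSO. CYP1A2 mRNA measured by qRT-PCR, normalized to ACTB, GAPDH, POLR2A; bidirectional fit vs DMSO.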
# Sequence of Cytochrome P450 2C19 (Homo sapiens) (P33261 whole entry, looked up): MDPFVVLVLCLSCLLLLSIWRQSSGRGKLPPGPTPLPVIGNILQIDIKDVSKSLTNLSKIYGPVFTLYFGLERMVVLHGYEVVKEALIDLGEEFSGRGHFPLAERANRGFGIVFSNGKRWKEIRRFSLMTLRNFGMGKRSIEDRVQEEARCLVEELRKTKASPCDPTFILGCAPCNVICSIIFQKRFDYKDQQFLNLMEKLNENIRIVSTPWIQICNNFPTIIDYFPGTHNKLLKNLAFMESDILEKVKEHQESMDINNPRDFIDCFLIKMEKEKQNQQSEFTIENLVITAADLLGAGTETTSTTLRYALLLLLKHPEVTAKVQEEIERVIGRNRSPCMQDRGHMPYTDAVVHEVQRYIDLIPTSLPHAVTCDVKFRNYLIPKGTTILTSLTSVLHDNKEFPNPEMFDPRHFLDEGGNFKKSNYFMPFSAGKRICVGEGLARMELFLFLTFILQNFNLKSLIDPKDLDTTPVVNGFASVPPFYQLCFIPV
# Sequence of Cytochrome P450 3A4 (Homo sapiens) (P08684 whole entry, looked up): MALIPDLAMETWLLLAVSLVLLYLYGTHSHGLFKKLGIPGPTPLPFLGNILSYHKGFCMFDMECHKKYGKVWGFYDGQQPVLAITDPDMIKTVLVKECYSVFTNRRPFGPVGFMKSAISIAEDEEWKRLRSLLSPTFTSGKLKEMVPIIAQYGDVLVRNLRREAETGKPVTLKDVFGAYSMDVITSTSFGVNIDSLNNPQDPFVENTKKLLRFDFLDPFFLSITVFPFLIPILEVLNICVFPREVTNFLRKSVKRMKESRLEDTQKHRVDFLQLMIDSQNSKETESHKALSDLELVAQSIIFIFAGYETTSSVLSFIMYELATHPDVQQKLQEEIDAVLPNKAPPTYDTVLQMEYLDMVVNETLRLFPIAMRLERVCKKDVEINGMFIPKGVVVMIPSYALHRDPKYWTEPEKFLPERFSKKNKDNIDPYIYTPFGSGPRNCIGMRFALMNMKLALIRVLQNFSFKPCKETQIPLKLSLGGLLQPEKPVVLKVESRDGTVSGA
# Sequence of Cytochrome P450 3A7 (Homo sapiens) (P24462 whole entry, looked up): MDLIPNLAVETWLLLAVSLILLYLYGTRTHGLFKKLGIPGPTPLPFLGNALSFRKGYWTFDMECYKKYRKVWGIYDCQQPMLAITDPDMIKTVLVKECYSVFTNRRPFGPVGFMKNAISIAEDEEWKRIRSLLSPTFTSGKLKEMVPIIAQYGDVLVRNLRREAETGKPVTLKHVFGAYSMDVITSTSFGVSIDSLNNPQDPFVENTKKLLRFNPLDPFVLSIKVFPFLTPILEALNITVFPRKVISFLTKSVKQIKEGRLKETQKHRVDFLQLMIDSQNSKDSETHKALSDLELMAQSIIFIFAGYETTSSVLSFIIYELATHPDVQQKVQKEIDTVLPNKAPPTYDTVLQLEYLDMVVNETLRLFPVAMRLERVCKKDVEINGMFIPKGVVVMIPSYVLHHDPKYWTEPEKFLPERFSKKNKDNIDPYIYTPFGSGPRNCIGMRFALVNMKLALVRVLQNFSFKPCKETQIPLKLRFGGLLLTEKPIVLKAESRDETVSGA
smiles,measurement,setting,value
Cc1oc(-c2ccccc2)nc1CCOc1ccc(C[C@H](Nc2ccccc2C(=O)c2ccccc2)C(=O)O)cc1,outcome,[1],inactive
same,AC50,[2],32.1 µM (active)
same,AC50,[3],18.5 µM (active)
same,AC50,[4],23.3 µM (active)
same,AC50,CYP2C8 (gene 1558),25.2 µM (active)
same,AC50,CYP2C9 (gene 1559),22.5 µM (active)
same,AC50,CYP2E1 (gene 1571),17.1 µM (active)
same,AC50,CYP4A11 (gene 1579),28.1 µM (active)
same,AC50,[5],12.7 µM (active)
same,AC50,[6],14.1 µM (active)
same,AC50,[7],24.9 µM (active)
same,AC50,[8],70 µM (active)
same,AC50,[9],25.7 µM (active)
same,AC50,CYP3A5 (gene 1577),30.5 µM (active)
same,AC50,[10],23.1 µM (active)
same,AC50,[11],0.189 µM (active)
same,AC50,[12],23.4 µM (active)
same,AC50,[13],23.4 µM (active)
CC#C[C@]1(O)CC[C@H]2[C@@H]3CCC4=CC(=O)CCC4=C3[C@@H](c3ccc(N(C)C)cc3)C[C@@]21C,outcome,[1],inactive
same,AC50,[14],26.4 µM (active)
same,AC50,[2],27.6 µM (active)
same,AC50,[3],34 µM (active)
same,AC50,CYP2C8 (gene 1558),28 µM (active)
same,AC50,CYP2C9 (gene 1559),50 µM (active)
same,AC50,CYP2E1 (gene 1571),19.6 µM (active)
same,AC50,[6],29.2 µM (active)
same,AC50,[7],4.48 µM (active)
same,AC50,[8],50 µM (active)
same,outcome,CYP3A5 (gene 1577),inactive
same,AC50,[10],35.1 µM (active)
same,AC50,[11],24.2 µM (active)
same,AC50,[12],43.6 µM (active)
same,AC50,[13],71.5 µM (active)
OCCC(F)(F)C(F)(F)C(F)(F)C(F)(F)C(F)(F)C(F)(F)C(F)(F)C(F)(F)F,outcome,[1],inactive
same,outcome,[2],inactive
same,outcome,[3],inactive
same,outcome,[4],inactive
same,outcome,CYP2C8 (gene 1558),inactive
same,outcome,CYP2C9 (gene 1559),inactive
same,outcome,CYP2E1 (gene 1571),inactive
same,outcome,CYP4A11 (gene 1579),inactive
same,outcome,[5],inactive
same,outcome,[6],inactive
same,outcome,[7],inactive
same,outcome,[8],inactive
same,outcome,[9],inactive
same,outcome,CYP3A5 (gene 1577),inactive
same,outcome,[10],inactive
same,outcome,[11],inactive
same,outcome,[12],inactive
same,outcome,[13],inactive
CC(=O)NC1(c2cccc(F)c2)CCN(CC[C@@]2(c3ccc(Cl)c(Cl)c3)CN(c3ccccc3)C(=O)CO2)CC1,outcome,[1],inactive
same,outcome,[2],inactive
same,outcome,[3],inactive
same,outcome,[4],inactive
same,outcome,CYP2C8 (gene 1558),inactive
same,outcome,CYP2C9 (gene 1559),inactive
same,AC50,CYP2E1 (gene 1571),11 µM (active)
same,AC50,[5],3.67 µM (active)
same,AC50,[6],41.5 µM (active)
same,outcome,[7],inactive
same,AC50,[8],41.5 µM (active)
same,AC50,[9],4.05 µM (active)
same,AC50,CYP3A5 (gene 1577),75 µM (active)
same,outcome,[10],inactive
same,AC50,[11],3.17 µM (active)
same,AC50,[12],38 µM (active)
same,AC50,[13],65.1 µM (active)
